Source: PubChem BioAssay (Broad Institute)
An excerpt weighted towards active compounds, which were near 2.1% of everything screened.
p53 PUMA act – mutant p53 pathway reactivation. AID 624151. activation, % at 9.98 µM. SW480 PUMA-promoter luciferase. actives 1.5% (n = 28,000); in the data active = activation above about 52%
ID4 binder – ID4 (human) binding | P47928 | small molecule microarray, Flag-ID4 binding, fluorescence F/B | calls only | actives 1.2% (n = 31,000) | AID 624137; call rule not given here;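 also: a binder raises fluorescence above local background on the spot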
Target sequence (P47928 whole entry, looked up): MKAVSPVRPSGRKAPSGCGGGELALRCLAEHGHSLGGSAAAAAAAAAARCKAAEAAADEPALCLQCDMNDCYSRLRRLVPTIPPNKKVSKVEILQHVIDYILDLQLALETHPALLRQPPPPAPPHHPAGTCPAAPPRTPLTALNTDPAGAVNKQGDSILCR
STK33 kin inh – human STK33 kinase inhibition; Q9BYT3; ADP-Glo luminescence, MBP substrate; inhibition, % at 12.5 µM; actives 0.44% (n = 27,000); AID 2322; in the data active = inhibition above about 20%
* = called active by the depositor.

Screening COc1ccc(OCC(=O)Nc2cccc(-c3nnc4c5ccccc5c(C)nn34)c2)cc1 returned p53 PUMA act 101.2*, ID4 binder inactive and STK33 kin inh 6.6.
For O=C(CSc1nc2sc3c(c2c(=O)n1Cc1ccco1)CCC3)c1ccccc1 the results were p53 PUMA act 14.3, ID4 binder inactive and STK33 kin inh -2.0.
For Cc1ccc(NC(=O)COc2ccc3c(=O)c(-c4ccccc4Cl)coc3c2)cc1 the results were p53 PUMA act -8.2, ID4 binder inactive and STK33 kin inh 0.6.
For c1ccc2c(c1)OCC(c1nnc3sc(-c4ccncc4)nn13)O2 (stereo not drawn) the results were p53 PUMA act 4.1, ID4 binder inactive and STK33 kin inh -0.2.
`c1coc(-c2nn3c(C4COc5ccccc5O4)nnc3s2)c1` (stereo not drawn) gave p53 PUMA act 8.4, ID4 binder inactive and STK33 kin inh -2.2.
Screening O=C(NCc1ccccn1)C(=O)Nc1ccccc1F returned p53 PUMA act 60.5*, ID4 binder inactive and STK33 kin inh -0.9.
Cc1c(NC(=S)NCc2ccccn2)c(=O)n(-c2ccccc2)n1C was read as p53 PUMA act 0.5, ID4 binder inactive and STK33 kin inh 0.8.
`C[C@H]1CCCCO[C@@H](CN(C)C(=O)C2CCCCC2)[C@@H](C)CN([C@@H](C)CO)C(=O)c2cc(NC(=O)c3ccncc3)ccc2O1` gave p53 PUMA act 0.4 and ID4 binder inactive.
Screening CN1C(=O)c2ccccc2NC(=O)/C1=C\c1ccccc1 returned p53 PUMA act 10.9 and STK33 kin inh 0.8.
`Cc1ccc(S(=O)(=O)N[C@@H](Cc2ccccc2)C(=O)CCl)cc1` gave p53 PUMA act -90.0 and STK33 kin inh 8.2.
CNC[C@@H]1Oc2ccc(NS(=O)(=O)c3cccs3)cc2CC(=O)N([C@H](C)CO)C[C@H]1C was read as p53 PUMA act -2.5, ID4 binder active and STK33 kin inh -0.7.
`O=C(O)CCC(=O)Nc1ccc(-c2nc3ccc(C(=O)c4ccccc4)cc3[nH]2)cc1` gave p53 PUMA act 37.6, ID4 binder active and STK33 kin inh 3.3.
`CCn1c(SCc2nc3ccccc3c(=O)[nH]2)nnc1-c1ccccc1Br` gave p53 PUMA act -6.1, ID4 binder inactive and STK33 kin inh 0.4.
`CCc1ccc2oc(-c3ccc(C)c(NC(=O)COc4ccccc4)c3)nc2c1` gave p53 PUMA act 32.2, ID4 binder inactive and STK33 kin inh 2.3.
Screening COc1ccc(OC)c2c(C)cc(Cl)nc12 returned p53 PUMA act -8.0 and ID4 binder inactive.
Screening C[C@H]1CN([C@@H](C)CO)C(=O)c2cc(-c3cccc(C(=O)N(C)C)c3)cnc2O[C@H]1CN(C)S(=O)(=O)c1cccc(F)c1 returned p53 PUMA act 16.0.
C=C(CO)C(=O)O[C@H]1C[C@H]2C(=C)C[C@H](OC(=O)C(=C)CO)[C@H]3C(=C)C(=O)O[C@@H]3[C@H]2C1=C was read as STK33 kin inh 0.6.
For O=C(CS(=O)c1ccccc1[N+](=O)[O-])Nc1cccc(C(F)(F)F)c1 (stereo not drawn) the results were p53 PUMA act 70.5*, ID4 binder inactive and STK33 kin inh -1.4.
COc1cccc(C(=O)NC2(C(F)(F)F)C(=O)N(CC3CCCO3)C3=C2C(=O)CC(C)(C)C3)c1 (stereo not drawn) was read as p53 PUMA act -2.9, ID4 binder inactive and STK33 kin inh 1.9.
For CCc1ccc(OCC(=O)Nc2cccnc2)c(Br)c1 the results were p53 PUMA act 95.5*, ID4 binder inactive and STK33 kin inh -10.4.
Screening COC(=O)c1ccccc1NC(=O)c1cccc(NC(=O)COc2ccccc2)c1C returned p53 PUMA act -3.4, ID4 binder inactive and STK33 kin inh -5.3.
`C[C@H]1CN([C@@H](C)CO)C(=O)Cc2cc(NC(=O)Cc3ccccc3)ccc2O[C@H]1CN(C)C(=O)Nc1ccccc1` gave p53 PUMA act 5.5, ID4 binder active and STK33 kin inh 0.3.
`Cc1ccc2c(CC(=O)NCc3ccco3)coc2c1C` gave p53 PUMA act -24.2, ID4 binder inactive and STK33 kin inh -2.7.
Screening CC1=CCC(C(C)(C)O[C@@H]2O[C@H](CO[C@@H]3O[C@H](COC(=O)c4cc(O)c(O)c(O)c4)[C@@H](O)[C@H](O)[C@H]3O)[C@@H](O)[C@H](O)[C@H]2O)CC1 (stereo partly drawn) returned p53 PUMA act 11.0, ID4 binder inactive and STK33 kin inh -1.1.
Screening CCOC(=O)c1ccc(COc2ccc(-c3cnc4ccccc4n3)cc2)o1 returned p53 PUMA act 129.9*, ID4 binder inactive and STK33 kin inh 2.6.
COCCNS(=O)(=O)c1ccc(Cl)c(Cl)c1OC was read as p53 PUMA act -4.4, ID4 binder inactive and STK33 kin inh -2.9.
Screening COc1ccccc1-n1nnnc1SCC(=O)Nc1ccc(Br)cc1 returned p53 PUMA act -15.8, ID4 binder inactive and STK33 kin inh 0.6.
`COc1ccc(-c2oc3c(OC)c(OC)c(OC)c(O)c3c(=O)c2OC)cc1OC` gave p53 PUMA act -24.2 and STK33 kin inh 6.5.
`CNC[C@H]1Oc2ccc(NS(C)(=O)=O)cc2CC(=O)N([C@@H](C)CO)C[C@@H]1C` gave p53 PUMA act 9.3, ID4 binder active and STK33 kin inh -0.5.
Screening O=C(COc1ccc(Cl)cc1CO)Nc1ccccc1F returned p53 PUMA act 127.5*, ID4 binder inactive and STK33 kin inh -5.9.
For COc1cccc(OCC(=O)Nc2ccccc2[N+](=O)[O-])c1 the results were p53 PUMA act 49.4, ID4 binder inactive and STK33 kin inh -1.3.
COc1ccc(C(C)=O)c(O)c1 was read as p53 PUMA act 2.7, ID4 binder inactive and STK33 kin inh 2.3.
O=C1Cc2c([nH]c3ccc(Br)cc23)-c2ccccc2N1 was read as STK33 kin inh 3.5.
`Cc1coc(C)c1C(=O)CC1(O)C(=O)N(CCCC#N)c2ccccc21` (stereo not drawn) gave p53 PUMA act -5.3, ID4 binder inactive and STK33 kin inh 4.7.
C[C@@H]1CN([C@H](C)CO)C(=O)CCCn2cc(nn2)CO[C@H]1CN(C)C(=O)c1ccc(N2CCN(C)CC2)cc1 was read as p53 PUMA act 12.4, ID4 binder inactive and STK33 kin inh 0.1.
Screening CS(=O)(=O)Nc1ccc(C(=O)NCc2cccnc2)cc1 returned p53 PUMA act 8.4, ID4 binder inactive and STK33 kin inh 0.4.
Screening COc1ccc(NC(=O)CSc2n[nH]c(-c3ccncc3)n2)cc1 returned p53 PUMA act 7.0, ID4 binder inactive and STK33 kin inh 1.5.
`Cc1c(NC(=S)NCCc2c[nH]c3ccccc23)c(=O)n(-c2ccccc2)n1C` gave p53 PUMA act 1.6, ID4 binder active and STK33 kin inh 0.3.
Cc1ccc(S(=O)(=O)N[C@@H]2CCCN(Cc3ccc(OCCO)cc3)C2)cc1 was read as ID4 binder active.
Cc1ccc2c(CC(=O)Nc3cccc([N+](=O)[O-])c3)coc2c1C was read as p53 PUMA act 69.0*, ID4 binder inactive and STK33 kin inh 3.7.
For Cc1cc(CNC(=O)c2cc(-c3ccccc3)nc3ccccc23)nn1C the results were p53 PUMA act -5.3, ID4 binder inactive and STK33 kin inh -3.4.
For C[C@@H]1CN([C@H](C)CO)C(=O)c2cc(-c3ccncc3)cnc2O[C@@H]1CN(C)C(=O)C1CCOCC1 the results were p53 PUMA act 13.3 and ID4 binder active.
For O=C1CC(CSc2ccc(Cl)cc2)=NN1c1nc2ccccc2s1 the results were STK33 kin inh -0.6.
